The list is not random: actives were taken first. Their share in the collection is about 4.7%.
D1 PAM: human D1 dopamine receptor positive modulation; P21728; HEK293 TREx D1 cells, calcium flux, dopamine EC20 potentiation; potentiation, % at 10 µM; hit rate 0.036% among 360,000; in the data active = potentiation above about 30%
Target sequence (P21728 whole entry, looked up): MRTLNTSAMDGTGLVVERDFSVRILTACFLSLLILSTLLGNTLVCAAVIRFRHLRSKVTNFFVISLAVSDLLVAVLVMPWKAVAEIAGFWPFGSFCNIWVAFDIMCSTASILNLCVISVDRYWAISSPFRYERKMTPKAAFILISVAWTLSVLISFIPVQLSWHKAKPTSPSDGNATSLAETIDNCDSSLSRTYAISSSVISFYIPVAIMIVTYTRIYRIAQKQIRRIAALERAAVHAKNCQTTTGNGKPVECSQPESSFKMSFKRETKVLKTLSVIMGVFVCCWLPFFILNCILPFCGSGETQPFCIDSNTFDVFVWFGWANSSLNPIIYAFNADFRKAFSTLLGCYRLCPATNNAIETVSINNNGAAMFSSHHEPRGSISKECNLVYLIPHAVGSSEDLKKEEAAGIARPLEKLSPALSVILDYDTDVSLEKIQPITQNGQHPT
D1 antag: human D1 dopamine receptor antagonism; AID 504652; P21728; activity change, negative = inhibition, % at 10 µM; HEK293 TREx D1 cells, calcium flux, dopamine EC80; hits give low values; hit rate 3.2% among 360,000; in the data active = activity change below about -30%
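After overnight tetracycline induction at 30 C, force-coupled D1 HEK293 cells took up a no-wash calcium dye at room temperature. Compounds were added and monitored 180 s, and the response to EC80 dopamine was then recorded.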
D1 agonist: human D1 receptor agonism | HEK293 T-REx D1 cells, calcium flux, agonist mode | activation, % at 2 µM | hit rate 1% among 360,000 | AID 504660
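Tetracycline-induced HEK293 TREx D1 cells, force-coupled to calcium signalling, were dye-loaded with a no-wash calcium kit. Compound was pin-added after a 10 s baseline. Fluorescence was read kinetically at 1 cycle/s for 180 s, with calcium rises flagged as agonism.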
TRHR ag: activates the human TRH receptor | P34981 | TRHR cells, calcium flux fluo-8, FDSS agonist mode | activation, % at 2 µM | hit rate 0.18% among 360,000 | AID 493084
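In this calcium-flux screen, cells bearing human TRHR are dye-loaded with fluo-8, baselined for 10 cycles, then exposed to library compounds; positive kinetic calcium responses during the agonist phase mark hits, with TRH as control.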
TRHR PAM: allosterically enhances the human TRH receptor; P34981; TRHR cells, fluo-8 calcium fluorescence, EC20 TRH enhancement; enhancement, % at 2 µM; hit rate 0.66% among 360,000; in the data active = enhancement above about 30%
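TRHR-expressing cells loaded with fluo-8 calcium dye were read kinetically (ex 480/em 530) during compound addition, then stimulated with an EC20 of TRH (10 nM final). Enhancement of the Gq-mediated intracellular calcium response was scored.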
Numbers stand for hits; i = inactive; nt = no result given; ! = not active in a repeat. Cut-off read from the data, not from the text of the source, unless noted: active = activation above about 30%; inactive = the rest.

SMILES	D1 PAM	D1 antag	D1 agonist	TRHR ag	TRHR PAM
CCOC(=O)c1c[nH]n(-c2ccccc2)c1=O	i	i	i	i	i
Cc1ccc(-c2nn(-c3ccccc3)cc2/C=N/O)cc1	38	i	58	i	i
Cc1cccc(N2CCN(S(=O)(=O)c3csc(C(N)=O)c3)CC2)c1C	i	i	i	i	i
Cc1ccccc1NC(=O)CCn1cnc2onc(-c3ccc(F)cc3)c2c1=O	i	-44.7	i	i	i
Cc1ccccc1Nc1sc(C(=O)c2ccccc2)c(N)c1S(C)(=O)=O	i	i	i	i	i
Cc1ccc(C(C)NC(=S)NCc2ccc(F)cc2)c(C)c1 (centres undefined)	i	i	51	i	i
CCOC(=O)c1c(NC(=O)CSc2nc3ccc(C)cc3[nH]2)sc2c1CC(C)(C)NC2(C)C	i	i	48	i	i
O=C(c1cccc2ccccc12)C1CCCN(C(=O)CCN2CCCO2)C1 (centres undefined)	i	i	i	i	38.1
Cc1ccc(NC(=O)CCN2C(=O)c3ccccc3Sc3ncccc32)c(Cl)c1	i	i	i	i	i
NCCCCCc1cn([C@@H](CCC(=O)O)C(=O)NCCCCCCCCCCC(=O)N2CCNCC2)nn1	i	i	i	i	i
CC(Nc1ccc(Br)cc1)C(=O)Nc1cccc(S(=O)(=O)N2CCOCC2)c1 (centres undefined)	i	i	i	i	i
O=c1cc(/N=C/c2coc3c(ccc4ccccc43)c2=O)[nH]c(=S)[nH]1	i	-31	i	i	i
CCN(CC)CCN(C(=O)c1ccco1)c1nc2ccc(Br)cc2s1	i	i	i	i	i
Cc1c(NC(=O)CSc2nnnn2C)c(=O)n(-c2ccccc2)n1C	i	-35	i	i	i
CCOC(=O)c1c(C)[nH]c(C)c1C(=O)COC(=O)c1cc(OC)c(OC)cc1OC	i	-31.7	i	i	i
Cc1nnc(SC(C)C(=O)Nc2nccs2)s1 (centres undefined)	i	-33	i	i	i
COc1ccccc1N1CCN(S(=O)(=O)c2ccc(-c3ccno3)cc2OC)CC1	i	i	i	i	i
COc1ccc(C2NCCc3c2[nH]c2ccccc32)cc1COc1ccc(F)cc1 (centres undefined)	i	i	77	i	i
Cc1ccccc1C(=O)Nc1ccc(OCc2cc(=O)n3ccccc3n2)cc1	i	i	i	i	i
CCC(=O)NC(=S)Nc1ccc(NC(=O)c2cccc([N+](=O)[O-])c2C)cc1	i	-39.8	i	i	i
CCCCCCCCOC(=O)c1nc(Cl)c(Cl)c(N)c1Cl	i	i	i	i	i
O=C(Nc1ccc(S(=O)(=O)N2CCOCC2)cc1)C1CCCCC1	43	i	i	i	i
O=C(O)c1cc(NC(=O)c2ccccc2F)cc(NC(=O)c2ccccc2F)c1	i	i	i	i	i
CC1(C)CC(=O)C(C=Nc2cc(C(=O)c3ccccc3)ccc2N)=C(O)C1	i	-44.7	i	i	i
CCCn1c2ccccc2c2cnn(CC(=O)NCCc3ccc(S(N)(=O)=O)cc3)c(=O)c21	i	i	i	40	i
SMILES	D1 PAM	D1 antag	D1 agonist	TRHR ag	TRHR PAM
C/C(=N\NC(=O)c1nnn(-c2nonc2N)c1-c1ccc2c(c1)OCO2)c1ccc(C)cc1	i	i	104.4	i	i
Cc1ccc(NC(=O)CN2C(=O)C3(SCC(=O)N3c3cccc(Cl)c3)c3ccccc32)cc1C (centres undefined)	i	i	i	i	i
CCOC(=O)c1nnn2c1nc(N1CCCCC1)c1ccccc12	i	-42.2	i	i	i
CN(C)c1ccc(CNC(=O)C2CCN(c3nc4ccccc4[nH]3)CC2)cc1	i	i	i	i	i
CCOc1ccc(CCNC(=O)CCc2c(C)nc3c4c(C)cc(C)nc4nn3c2C)cc1	i	-36	i	i	i
Fc1cccc(Cl)c1Cn1nnc(-c2ccc3c(c2)OCO3)n1	i	i	i	i	i
CC1CCN(c2nc3c(c(=O)[nH]c(=O)n3C)n2CC(C)CSc2nnnn2-c2ccccc2)CC1 (centres undefined)	i	i	i	i	i
CCOC(=O)N1CCN(S(=O)(=O)c2ccc(C)c([N+](=O)[O-])c2)CC1	i	i	i	i	i
CCCCN(C)C(=O)C1CCC(CNS(=O)(=O)c2ccc3c(c2)CC(C)N3C(C)=O)CC1 (centres undefined)	i	-36!	i	i	i
CSc1nc2sc3c(c2c(=O)n1C)CCC3	i	-35	i	i	i
CCn1cc(S(=O)(=O)c2ccccc2)c(=O)c2cc(F)c(N3CCCC3)cc21	i	i	i	i	i
COc1ccc(C2SCCN2C(=S)Nc2cccc(C(F)(F)F)c2)cc1 (centres undefined)	i	-36	56	i	i
C=CCn1c(SCc2c(F)c(F)c(F)c(F)c2F)nc(O)cc1=O	i	i	33	i	i
CCCCC(=O)Nc1ccc(Cl)cn1	i	i	i	i	i
CC(=O)c1ccc(OCc2cc(C(=O)N(C)C3CCOC3)no2)cc1 (centres undefined)	i	i	i	i	i
COc1cccc(Cn2c(=O)n(-c3ccc(Br)cc3F)c(=O)c3sc4ccccc4c32)c1	i	i	i	i	i
CNc1snc(C)c1C(=O)OC(C)C(=O)Nc1ccc(F)cc1 (centres undefined)	i	i	i	i	i
CCOc1ccc(NC(=O)COc2ccc(S(=O)(=O)NC3CCCCC3)cc2)cc1	i	i	i	i	i
Cc1cc(N2CCN(C)CC2)ccc1NC(=O)c1cccc(S(=O)(=O)N2CCc3ccccc3C2)c1	i	-87.3	i	i	i
CCOC(=O)C1CCCN(C/C=C/c2ccccc2[N+](=O)[O-])C1 (centres undefined)	i	i	i	i	i
Cc1ccccc1NC(=O)c1ccc(CN2CC(=O)N3CCCCC3C2=O)cc1 (centres undefined)	i	-37	i	i	i
CC1CCN(C2CCN(S(=O)(=O)c3ccc(F)cc3)CC2)CC1	i	-33	i	i	i
CC1CCN(CC(O)COc2cccc(F)c2)CC1 (centres undefined)	nt	i	i	i	i
COc1ccc2c(c1)O/C(=C\c1ccccc1C)C2=O	i	i	i	i	i
COc1cc(Cl)c(C)cc1Nc1nc2ccccc2nc1NS(=O)(=O)c1ccccc1	i	i	i	i	i
O=C(NC1CC1)C1=C[C@H](c2ccc(C(F)(F)F)cc2)C[C@H](OCc2ccc(CO)cc2)O1	i	i	i	i	i
COc1ccccc1N1CCN(c2ccc(=O)n(CC(=O)Nc3ccc(F)c(F)c3)n2)CC1	i	i	i	i	i
COc1cccc2cc(C(=O)CS(=O)(=O)c3ccc(Cl)cc3)c(=O)oc12	i	i	i	i	34
CCOc1ccccc1CNS(=O)(=O)c1ccc2c(c1)CCCN2C(C)=O	i	-50.2	i	i	i
COC(=O)CSc1nc2ccccn2c(=O)c1C=O	i	i	i	i	i
